About 3,300 (8.5%) of roughly 39,000 compounds were called active. What follows is part of a selection rich in actives, with near analogues and random picks from the rest.

Drawing on the antibiotic and cytotoxicity screens of Wong et al. (2023), this text covers cytotoxicity call for 71 compounds.

The assay relates to HepG2. Briefly: cytotoxicity call (relative viability < 0.9). The conditions noted are these: 10 µM.
Take `COc1ccc(NC(=O)N2C[C@@H](O)COC[C@@H]3O[C@H](CC(=O)NCc4ccccc4OC)CC[C@H]32)cc1`: the cytotoxicity call is “inactive”.

For `NC[C@@H](O)C1CCCCC1`, the cytotoxicity call is “inactive”.

`C[C@H](CO)N1C[C@H](C)[C@H](CN(C)Cc2cccc(C(F)(F)F)c2)Oc2ncc(-c3cccc(C(F)(F)F)c3)cc2C1=O`: the cytotoxicity call was “inactive”.

With `COc1ccc(S(=O)(=O)Nc2ccc3c(c2)CC(=O)N([C@H](C)CO)C[C@@H](C)[C@@H](CN(C)C)O3)cc1`, the cytotoxicity call is “active”.

On to `COc1ccc(NC(=O)N(C)C[C@@H]2OCCCC[C@@H](C)Oc3ccc(NC(=O)Nc4ccc(F)cc4)cc3C(=O)N([C@H](C)CO)C[C@H]2C)cc1`, for which the cytotoxicity call is “inactive”.

In the case of `O=C(CCCCCC(=O)Nc1ccccc1O)N/N=C/[C@H](O)[C@@H](O)[C@@H](O)[C@H](O)C(=O)O`, the cytotoxicity call is “inactive”.

`C[C@H](CO)N1C[C@H](C)[C@H](CN(C)Cc2ccc(Oc3ccccc3)cc2)Oc2c(NS(=O)(=O)c3ccc(F)cc3)cccc2C1=O`: the cytotoxicity call is “inactive”.

As for `C[C@@H]1CN([C@H](C)CO)C(=O)c2cc(NC(=O)Nc3ccc(C(F)(F)F)cc3)ccc2O[C@@H]1CN(C)C(=O)Nc1ccc2c(c1)OCO2`, the cytotoxicity call was “inactive”.

With `C[C@H]1CN([C@@H](C)CO)C(=O)c2cccc(NC(=O)Nc3ccc(C(F)(F)F)cc3)c2O[C@@H]1CN(C)Cc1ccc(C(F)(F)F)cc1`, the cytotoxicity call was “active”.

Take `CCOC(=O)CC1(C)NNC(=S)NN1`: the cytotoxicity call was “inactive”.

For the compound `C[C@@H]1CCCCO[C@@H](CN(C)C(=O)CCCN(C)C)[C@H](C)CN([C@H](C)CO)C(=O)c2cc(NC(=O)Nc3cccc4ccccc34)ccc2O1`, the cytotoxicity call was “inactive”.

`Cc1cc(C(=O)Nc2cccc3c2O[C@H](CN(C)Cc2ccc(C(=O)O)cc2)[C@H](C)CN([C@H](C)CO)C3=O)n(C)n1`: the cytotoxicity call is “inactive”.

`C[C@@H]1CN([C@@H](C)CO)C(=O)Cc2cc(NS(=O)(=O)c3ccc(F)cc3)ccc2O[C@@H]1CN(C)Cc1ccncc1`: the cytotoxicity call was “inactive”.

Regarding `C[C@H](CO)N1C[C@H](C)[C@@H](CN(C)C(=O)Nc2cccc(Oc3ccccn3)c2)OCc2cnnn2CCCC1=O`, the cytotoxicity call is “inactive”.

For `C[C@@H]1CN([C@@H](C)CO)C(=O)c2cc(NS(=O)(=O)c3cn(C)cn3)ccc2O[C@H]1CN(C)C(=O)Nc1ccc(F)cc1`, the cytotoxicity call is “inactive”.

For `C[C@H]1CN([C@@H](C)CO)C(=O)Cc2cc(NC(=O)Cc3ccccc3)ccc2O[C@@H]1CN(C)Cc1ccc(C(F)(F)F)cc1`, the cytotoxicity call is “inactive”.

Turning to `O=C(Cc1ccncc1)NCC[C@@H]1CC[C@@H](NC(=O)C2CCOCC2)[C@H](CO)O1`, the cytotoxicity call was “inactive”.

In the case of `C=CCC[C@H](Cc1ccc(F)cc1)C(=O)OC[C@@H](Cc1c[nH]c2ccccc12)NC(=O)[C@@H](CC=C)CC(=O)N[C@@H](CO)Cc1ccccc1`, the cytotoxicity call was “inactive”.

As to `CC(C)NCC(O)COc1ccc(CC(N)=O)cc1` (stereo unspecified), the cytotoxicity call was “inactive”.

`C[C@@H]1CN([C@H](C)CO)S(=O)(=O)c2ccc(C#Cc3ccncc3)cc2O[C@@H]1CN(C)S(=O)(=O)c1ccccc1`: the cytotoxicity call was “active”.

Take `C[C@@H]1CN([C@H](C)CO)C(=O)c2cc(NC(=O)NC3CCCCC3)ccc2O[C@@H]1CN(C)C(=O)Nc1cccc2ccccc12`: the cytotoxicity call was “inactive”.

Take `C[C@H](CO)N1C[C@H](C)[C@@H](CN(C)S(=O)(=O)c2ccccc2)Oc2ccc(NC(=O)CCC(F)(F)F)cc2CC1=O`: the cytotoxicity call was “inactive”.

As for `COC(=O)[C@@H](N)CS[C@H]1CCCCO1`, the cytotoxicity call was “inactive”.

`COc1cc2nc(N3CCCN(Cc4ccccc4)CC3)nc(NC3CCN(Cc4ccccc4)CC3)c2cc1OC`: the cytotoxicity call was “active”.

As to `COc1ccc(NC(=O)Nc2ccc3c(c2)CC(=O)N([C@@H](C)CO)C[C@@H](C)[C@H](CN(C)C(=O)Nc2cccc4ccccc24)O3)cc1`, the cytotoxicity call is “inactive”.

For `COc1nc(C#N)nc(N2CCCCC2)n1`, the cytotoxicity call is “inactive”.

Consider `C[C@H](CO)N1C[C@H](C)[C@H](CN(C)Cc2ccc(C(=O)Nc3ccccc3N)cc2)Oc2c(NC(=O)Nc3cccc4ccccc34)cccc2C1=O`, for which the cytotoxicity call is “active”.

Regarding `C[C@@H]1CN([C@@H](C)CO)C(=O)c2cc(Br)cnc2O[C@@H]1CN(C)C(=O)CN1CCOCC1`, the cytotoxicity call is “inactive”.

As to `CCN(CC)CCOCCOC(=O)C(CC)(CC)c1ccccc1.O=C(O)CC(O)(CC(=O)O)C(=O)O`, the cytotoxicity call is “inactive”.

As for `C[C@H](CO)N1C[C@H](C)[C@H](CN(C)Cc2ccc(C(F)(F)F)cc2)OCCCC[C@H](C)Oc2ccc(NS(=O)(=O)c3cn(C)cn3)cc2C1=O`, the cytotoxicity call is “inactive”.

Turning to `C[C@@H]1CN([C@@H](C)CO)C(=O)c2cc(NC(=O)Nc3ccc(F)cc3)ccc2O[C@@H]1CN(C)Cc1ccc(-c2ccccc2)cc1`, the cytotoxicity call was “active”.

`C[C@H]1CN([C@@H](C)CO)C(=O)c2cc(NC(=O)Nc3cccc4ccccc34)ccc2O[C@H]1CN(C)Cc1ccc(C(F)(F)F)cc1`: the cytotoxicity call was “inactive”.

`C[C@@H]1CCCCO[C@@H](CN(C)C(=O)c2ccccc2)[C@H](C)CN([C@H](C)CO)C(=O)c2cc(NS(=O)(=O)c3ccccc3)ccc2O1`: the cytotoxicity call is “inactive”.

Turning to `COc1cccc(S(=O)(=O)N[C@H]2CC[C@@H](CC(=O)NC3CCC3)O[C@@H]2CO)c1`, the cytotoxicity call was “inactive”.

Turning to `COc1ccc(S(=O)(=O)Nc2ccc3c(c2)C(=O)N([C@H](C)CO)C[C@@H](C)[C@H](CN(C)C(=O)CCC(F)(F)F)OCCCC[C@@H](C)O3)cc1`, the cytotoxicity call was “inactive”.

With `Cc1noc(C)c1NC(=O)N(C)C[C@@H]1Oc2ccc(NC(=O)CCN3CCOCC3)cc2C(=O)N([C@H](C)CO)C[C@H]1C`, the cytotoxicity call is “inactive”.

`COc1ccc(-c2cnc3c(c2)C(=O)N([C@H](C)CO)C[C@@H](C)[C@@H](CN(C)C(=O)Cc2ccccn2)O3)cc1`: the cytotoxicity call was “inactive”.

With `CCCNC(=O)N1C[C@H](O)COC[C@@H]2O[C@@H](CC(=O)N3CCOCC3)CC[C@H]21`, the cytotoxicity call is “inactive”.

For the compound `COCC#Cc1cnc2c(c1)C(=O)N([C@@H](C)CO)C[C@@H](C)[C@@H](CN(C)C(=O)CCN1CCCCC1)O2`, the cytotoxicity call was “inactive”.

`C[C@@H]1CN([C@H](C)CO)C(=O)c2cc(NS(=O)(=O)c3cccs3)ccc2O[C@@H](C)CCCCO[C@H]1CN(C)Cc1ccccc1`: the cytotoxicity call is “inactive”.

In the case of `C[C@@H]1CN([C@H](C)CO)C(=O)c2cc(NS(=O)(=O)c3ccccc3)ccc2O[C@@H]1CN(C)Cc1ccc(Oc2ccccc2)cc1`, the cytotoxicity call is “active”.

Regarding `C[C@H](CO)N1C[C@H](C)[C@@H](CN(C)C(=O)Nc2cccc(F)c2)OCc2ccccc2-c2ccccc2C1=O`, the cytotoxicity call is “inactive”.

Take `COc1ccc(NC(=O)Nc2ccc3c(c2)C(=O)N([C@@H](C)CO)C[C@@H](C)[C@H](CN(C)S(=O)(=O)c2ccccc2)OCCCC[C@@H](C)O3)cc1`: the cytotoxicity call is “inactive”.

`C[C@@H]1CN([C@H](C)CO)C(=O)c2cccc(NC(=O)c3ccc(-c4nccs4)cc3)c2O[C@@H]1CN(C)Cc1ccc(C(=O)Nc2ccccc2N)cc1`: the cytotoxicity call was “active”.

As to `CCCC#Cc1ccc2c(c1)O[C@H](CN(C)S(=O)(=O)c1cccc(OC)c1)[C@H](C)CN([C@H](C)CO)S2(=O)=O`, the cytotoxicity call is “inactive”.

With `CNC(=O)C[C@H]1CC[C@H]2[C@@H](COC[C@@H](O)CN2C(=O)c2ccccn2)O1`, the cytotoxicity call was “inactive”.

`CC(C)NC(=O)N(C)C[C@@H]1Oc2ccc(NC(=O)CCCN(C)C)cc2C(=O)N([C@H](C)CO)C[C@@H]1C`: the cytotoxicity call was “inactive”.

Take `C[C@@H]1CN([C@@H](C)CO)C(=O)c2cc(NC(=O)CCCN(C)C)ccc2O[C@@H](C)CCCCO[C@@H]1CN(C)C`: the cytotoxicity call was “inactive”.

For `O=C(C[C@H]1CC[C@H]2[C@@H](COC[C@@H](O)CN2C(=O)Nc2ccc(C(F)(F)F)cc2)O1)NCCc1ccncc1`, the cytotoxicity call is “inactive”.

Take `Cc1ccc(S(=O)(=O)N(C)C[C@H]2OCCCC[C@@H](C)Oc3ccc(NS(=O)(=O)c4ccc(F)cc4)cc3C(=O)N([C@H](C)CO)C[C@H]2C)cc1`: the cytotoxicity call was “inactive”.

On to `C[C@H](CO)N1C[C@H](C)[C@@H](CN(C)Cc2ccc(C(=O)Nc3ccccc3N)cc2)Oc2c(NC(=O)Nc3ccccc3)cccc2C1=O`, for which the cytotoxicity call was “inactive”.

For the compound `C[C@H]1CN([C@@H](C)CO)C(=O)c2cc(NC(=O)CCC(F)(F)F)ccc2O[C@H]1CN(C)Cc1ccc(C(F)(F)F)cc1`, the cytotoxicity call was “inactive”.

For `C[C@@H]1CN([C@@H](C)CO)C(=O)c2cc(NC(=O)c3ccncc3)ccc2O[C@@H]1CN(C)S(=O)(=O)c1ccc(F)cc1`, the cytotoxicity call is “inactive”.

Take `C[C@H](CO)N1C[C@H](C)[C@@H](CN(C)C(=O)Nc2ccccc2)OCCCC[C@H](C)Oc2ccc(NC(=O)C3CCCCC3)cc2C1=O`: the cytotoxicity call was “inactive”.

Take `C[C@H](CO)N1C[C@H](C)[C@@H](CN(C)Cc2ccc(Oc3ccccc3)cc2)Oc2c(NC(=O)C3CCCCC3)cccc2C1=O`: the cytotoxicity call was “active”.

For `N#Cc1ccc(O)c(O)c1`, the cytotoxicity call was “active”.

Consider `C[C@H]1CN([C@@H](C)CO)C(=O)c2cc(C#CC3CCCCC3)cnc2O[C@H]1CN(C)C(=O)Cc1ccccn1`, for which the cytotoxicity call is “inactive”.

On to `O[C@@H]1[C@@H](O)[C@H](OC/C=C/c2ccccc2)O[C@H](CO[C@@H]2OC[C@@H](O)[C@@H](O)[C@@H]2O)[C@H]1O`, for which the cytotoxicity call was “inactive”.

For `COc1ccc2c(=O)cc(-c3ccccc3)oc2c1OC`, the cytotoxicity call was “inactive”.

As for `C[C@@H]1CN([C@@H](C)CO)C(=O)Cc2cc(NC(=O)Cn3cnnn3)ccc2O[C@H]1CN(C)C(=O)Nc1ccccc1`, the cytotoxicity call is “inactive”.

For `C[C@H](CO)N1C[C@H](C)[C@H](CN(C)C(=O)Nc2ccc(C(F)(F)F)cc2)OCCCC[C@H](C)Oc2ccc(NC(=O)Nc3ccc4c(c3)OCO4)cc2C1=O`, the cytotoxicity call was “inactive”.

Turning to `Fc1ccc(C2=NNC3=NCCN3C2)cc1F`, the cytotoxicity call was “inactive”.

Consider `CCc1ccc(/C=C2\SC(=O)N(CCCCCCNC(=O)c3ccccc3Nc3ccc([N+](=O)[O-])c4nonc34)C2=O)cc1`, for which the cytotoxicity call is “active”.

With `NC[C@H](c1ccco1)N1CCCCCC1`, the cytotoxicity call was “inactive”.

In the case of `C[C@H]1CN([C@@H](C)CO)C(=O)c2cc(NS(=O)(=O)c3ccc(Cl)cc3)ccc2O[C@@H]1CN(C)Cc1ccc(Oc2ccccc2)cc1`, the cytotoxicity call was “active”.

For the compound `C[C@@H]1CN([C@H](C)CO)C(=O)c2cc(NC(=O)Nc3ccccc3)ccc2O[C@@H](C)CCCCO[C@@H]1CN(C)CC1CCCCC1`, the cytotoxicity call was “inactive”.

`CCS(=O)(=O)Nc1ccc2c(c1)C(=O)N(C)C[C@H](OC)[C@@H](C)CN(CCC(F)(F)F)[C@@H](C)CO2`: the cytotoxicity call is “inactive”.

Regarding `Cc1cccc(S(=O)(=O)N2C[C@@H](O)COC[C@H]3O[C@H](CC(=O)NCc4ccncn4)CC[C@@H]32)c1`, the cytotoxicity call was “inactive”.

In the case of `COc1ccc(S(=O)(=O)N(C)C[C@@H]2Oc3ccc(NC(=O)Nc4ccc(Cl)c(Cl)c4)cc3CC(=O)N([C@@H](C)CO)C[C@@H]2C)cc1Cl`, the cytotoxicity call is “active”.

With `C[C@@H]1CCCCO[C@@H](CN(C)Cc2ccccc2)[C@H](C)CN([C@@H](C)CO)C(=O)c2cc(NC(=O)Nc3ccccc3)ccc2O1`, the cytotoxicity call was “active”.

As to `COc1ccc(NC(=O)Nc2ccc3c(c2)C(=O)N([C@@H](C)CO)C[C@@H](C)[C@@H](CN(C)Cc2ccccc2)OCCCC[C@@H](C)O3)cc1`, the cytotoxicity call is “active”.
